ELG1 repair inh: blocks ELG1-dependent DNA repair in HEK293T cells; Potency, µM (series often up to 46.1 µM), without a hit: top-dose activity change, negative = inhibition, hits mostly inhibitors; HEK293T ELG1-luciferase reporter, luminescence, 16 h; DNA damage induced by 5-fluorouridine; hit rate 2.3% among 330,000; further: potency means the concentration at half of the fitted maximal effect; nearly all actives have a fitted effect of over 55% in size
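Quantitative HTS, concentration-response format. 2,000 cells/well co-treated with 5-fluorouridine and compound, 16 hr in 5% CO2 at 37 °C; ONE-Glo luminescence read after 30 min.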
HT1080 IDH1KD tx: HT-1080 IDH1 knockdown cell toxicity (counter line); HT-1080 IDH1 knockdown viability, ATP luminescence, 48 h; Potency, µM (doses to about 46.1 µM), without a hit: top-dose activity, negative = toxicity, actives largely listed as cytotoxic; hit rate 2% among 360,000;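 further: potency means the concentration at half of the fitted maximal effect; 0% = DMSO wells and -100% = cell-free medium wells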
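Using the IDH1-knockdown HT-1080 line run in the same batch and compound series as the NT line, viability after 48 h at 37 °C was determined by CellTiter-Glo luminescence and expressed as % activity.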
TDP1 cell noCPT: qHTS for Inhibitors of human tyrosyl-DNA phosphodiesterase 1 (TDP1): qHTS in cells in absence of CPT. DT40 Tdp1-/- hTDP1 cells, no CPT, ATP luminescence, 48 h. Potency, µM (series often up to 46.2 µM), without a hit: top-dose activity change, negative = growth inhibition, hits mostly inhibitors. hit rate 15% among 420,000. AID 686978, 2013; further: potency means the concentration at half of the fitted maximal effect; nearly all actives have a fitted effect of over 55% in size
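No-CPT arm: Tdp1-/-;hTDP1 DT40 cells (400/well) plus compounds, incubated ≥48 hr at 37 °C. Readout CellTiter-Glo luminescence.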
IL-1B inflam inh: blocks inflammasome-driven IL-1 beta release | activity change, % at 57.5 µM | THP-1 LPS/ATP IL-1B secretion, AlphaLISA, 16 h; hits give low values | hit rate 4.7% among 360,000; in the data active means activity change below about -50%; inconclusive means mostly about -30% to -49%
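Secreted IL-1B measured by AlphaLISA bead assay after 16 h compound exposure of THP-1 cells; compounds (final up to 57.5 uM) added 1 h before LPS (250 ng/mL) and ATP (1.25 mM) stimulation; lower signal means less secretion.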
HT1080NT lethal: kills 2HG-producing HT-1080-NT fibrosarcoma cells; Potency, µM (series often up to 46.1 µM), without a hit: at the highest dose activity, negative = less viability, usual class: cytotoxic; HT-1080-NT fibrosarcoma viability, CellTiter-Glo ATP luminescence, 48 h; hit rate 1.6% among 360,000;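 further: NT is the 2HG producing partner of a matched IDH1 knockdown line; potency means the concentration at half of the fitted maximal effect; 0% = DMSO-treated cells and -100% = media-only wells without cells; nearly all actives have a fitted effect of over 55% in size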
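Fibrosarcoma NT cells, 750 per well in 5% FBS RPMI, were exposed to compound for 48 hours. Viability: CellTiter-Glo luminescence.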
DT40 TDP1 CPT: growth inhibition of DT40 Tdp1-/-;hTDP1 cells with camptothecin (screen for TDP1 inhibitors); chicken DT40 Tdp1-/-;hTDP1 cells + 20 nM CPT, ATP luminescence, 48 h; Potency, µM (highest dose often 46.2 µM), for the others: at the top dose activity change, negative = growth inhibition, most hits filed as inhibitors; hit rate 12% among 420,000; AID 686979; further: potency means the concentration at half of the fitted maximal effect; nearly all actives have a fitted effect of over 55% in size
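Cell growth measured by CellTiter-Glo luminescence after a minimum 48 h, 37 C compound exposure with 20 nM CPT in Tdp1-knockout DT40 cells stably expressing hTDP1, seeded 400/well; qHTS titration format.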
The depositor's hits bear a star; ? = inconclusive; · = not tested or not shown; [ ] = dose if it differs, or a comment. Rows were chosen to be rich in hits. Some 19% of all compounds tested hit in one or more screens of this group. Unless noted, the call rests on the fitted dose curve; in most records, active means well fitted curve in the direction sought with a large enough effect; inconclusive means small, poorly fitted or top-dose-only effect, or another doubt; inactive means no such curve, though single readings can be large; an effect the other way counts as inactive or inconclusive. Unless noted, on the % scale 0 is the no-effect control and ±100 the full control effect.

SMILES	ELG1 repair inh	HT1080 IDH1KD tx	TDP1 cell noCPT	IL-1B inflam inh	HT1080NT lethal	DT40 TDP1 CPT
CCCCS(=O)(=O)N1CCC(C(=O)Oc2ccc(Cl)cc2)CC1	?	-2%	-4%	5	-2%	-4%
CCOc1ccc(C(=O)N/N=C(\c2ccccc2)c2ccccn2)cc1	?	2.3µM*	2.9µM*	-100*	?	2.1µM*
O=C1c2ccccc2C(=O)N1CCCCN(C(=O)c1cc2ccccc2oc1=O)c1ccc(F)cc1F	-22%	2%	?	-30	-10%	?
COc1ccc(N(C(=O)c2ccncc2)S(=O)(=O)c2ccc(Cl)cc2)cc1	12%	-7%	-22%	5	0%	-7%
C(=N\n1cnnc1)/c1ccc(OCc2ccccc2)cc1	?	8%	-4%	30	1%	-15%
CNCC(O)Cn1c2c(c3ccccc31)CCCC2 (stereo not given)	12%	-2%	-15%	-28	-2%	?
COc1ccc(C)cc1NC(=O)c1ccc2c(=O)n3c(nc2c1)CCCCC3	?	?	?	9	5%	15µM*
Cc1cc(-c2nsc(=O)o2)c(S(C)(=O)=O)s1	1%	-5%	16µM*	0	-2%	21µM*
CCOC(=O)C1=C(Nc2ccccc2)CC(C)(O)C(C(=O)OCC)C1c1ccc(Br)cc1 (stereo not given)	?	-11%	16µM*	-27	-1%	?
COc1cc(OC)c2c(=O)cc(-c3cccnc3)oc2c1	?	-5%	?	-18	-9%	-28%
COc1ccccc1C1(CC(=O)N2CCCCC2)CCOC(C(C)C)C1 (stereo not given)	-7%	-2%	23µM*	3	-3%	23µM*
COc1ccc(OC)c(N(CC(=O)Nc2cccnc2)S(=O)(=O)c2ccccc2)c1	-14%	3.3µM*	?	73	6.5µM*	?
O=C(NCc1cc(Cl)cc(Cl)c1)c1ccc2nc(COCCO)[nH]c2c1	·	1%	-17%	1	-7%	?
O=[N+]([O-])c1ccccc1NC(=S)N/N=C/c1ccc(O)c(O)c1	?	?	?	25	?	?
CCn1cc(C(=O)NC2CCCCC2C)c(=O)c2ccc(C)nc21 (stereo not given)	·	15%	11µM*	-21	8%	?
O=C(Nc1ccc(Cl)cc1Cl)c1csc(-c2cccnc2)n1	?	-1%	-5%	29	10%	6%
CC1(C)C(C=C(Cl)Cl)C1C(=O)Nc1ccc(S(=O)(=O)Nc2ncccn2)cc1 (stereo not given)	12%	-19%	3%	41	-12%	3%
COc1ccc(-c2nnc(SCC(=O)Nc3ccccc3)n2C)cc1	1%	7%	-18%	2	5%	0%
Cc1cc2nc(-c3ccc(Cl)cc3)c(CC3CCCCC3)n2c(C)c1Br	·	-13%	?	48	0%	?
O=C(C[C@H]1C/C=C\C[C@H](NC(=O)OCC2c3ccccc3-c3ccccc32)C(=O)O[C@@H](c2ccccc2)CNC1=O)NCCO	-2%	-5%	10µM*	-9	0%	9.2µM*
COc1cc(/C=N/NC(N)=S)ccc1OC(=O)c1ccc(C)cc1	?	?	-18%	44	-7%	-20%
CC(C)CCC(CC(C)O)c1n[nH]c(=S)n1-c1ccccc1 (stereo not given)	3%	19%	-4%	0	13%	-22%
COC(=O)c1c(NC(=O)Cc2coc3cc(C)cc(C)c23)sc2c1CCC2	·	·	?	·	·	-27%
CN1CCN(c2ccccc2NC(=O)C(Cc2ccccc2)n2cccc2)CC1 (stereo not given)	-20%	-13%	?	-30	-17%	26µM*
C=CCSc1nnc2n(CCc3ccccc3)c(=O)c3c4c(sc3n12)COC(C)(C)C4	-15%	0%	?	-12	0%	23µM*
SMILES	ELG1 repair inh	HT1080 IDH1KD tx	TDP1 cell noCPT	IL-1B inflam inh	HT1080NT lethal	DT40 TDP1 CPT
CC1(C(=O)NS(=O)(=O)C2CC2)CCN(C(=O)c2ccccc2C(F)(F)F)C1 (stereo not given)	·	16%	-1%	11	20%	-20%
Cc1nc2c(C(=O)NCCc3ccc(Cl)cc3)cnn2c(C)c1Cc1ccc(F)cc1	·	·	?	·	·	16µM*
CN(C)c1ccc(Sc2ccc3nc(N)nc(N)c3c2)cc1	·	1.6µM*	0.65µM*	-15	2.3µM*	1.8µM*
Fc1cccc2sc(Nc3nc4cc5c(cc4s3)OCO5)nc12	?	?	?	12	?	21µM*
O=C(CCC(=O)N1CCN(c2ccccn2)CC1)Nc1nnc(C(F)(F)F)s1	-9%	1%	-13%	19	6%	-12%
Cc1nnc(NCc2ccc(F)cc2)c2c1nnn2Cc1ccccc1Cl	·	·	2.3µM*	·	·	2.9µM*
O=C(NCc1cccc(C(F)(F)F)c1)N1CCN(S(=O)(=O)c2ccccc2F)CC1	-15%	-16%	?	-9	-8%	-25%
CN=c1scc(C)n1/N=C/c1ccc(O)cc1	?	-11%	23µM*	-13	-2%	?
CCCCN(C(=O)CC1OC(=O)c2ccccc21)c1c(N)n(CCCC)c(=O)[nH]c1=O (stereo not given)	?	16%	-7%	2	10%	-10%
COc1ccccc1Oc1nnnn1-c1ccc(C(N)=O)cc1	-1%	-15%	-4%	-17	-3%	-11%
CCN(CC1CCCN(CCc2cccc(F)c2)C1)C(=O)c1cc2ccccc2o1 (stereo not given)	-1%	?	18µM*	-88*	?	26µM*
COc1ccc2cc(CNCCOCCOCCNCc3ccc4cc(OC)ccc4c3)ccc2c1	·	16µM*	2.6µM*	-99*	?	2.6µM*
COCCNC(=O)c1cc(S(=O)(=O)N2CCC3(CC2)OCCO3)ccc1F	·	0%	-17%	-12	3%	-17%
CCOc1ccc2ncc(S(=O)(=O)c3ccc(C)cc3)c(N3CCC4(CC3)OCCO4)c2c1	18µM*	-5%	23µM*	0	-9%	?
COc1c(Cl)cc(Cl)cc1/C=C/C(=O)c1ccc(NC(=O)c2cccs2)cc1	?	?	2.6µM*	-104*	21µM*	2.3µM*
Cc1cc(NN)nc(Cc2ccccc2)n1	3%	1%	-5%	18	5%	-24%
CC(C)(C)C(=O)Nc1ccc2nc(SCc3ccccc3)sc2c1	·	·	21µM*	·	·	?
Cc1nn(C)c2c1c(C(F)(F)F)cc(=O)n2C(C)C(=O)NCc1ccccc1Cl (stereo not given)	·	·	-5%	·	·	-15%
